Source: the supplement of paper PMC11417369
Over roughly 25,000 sequences, “ln(normalized median fluorescence intensity)” has its median near 6.7; the highest 2% begin near 10. Many of the other results were omitted from the sample, so the highest values are more common in it than they were.

system: PfHDP1 homeodomain (GST-tagged); assay: gcPBM binding intensity (ln(normalized median fluorescence intensity)); higher = stronger DNA binding
How it was run: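 Binding intensity values are the highest Masliner-normalised natural-log median intensity among replicate spots of either probe orientation. The binding step lasted 1 h in 1× PBS with 1% milk, 0.2 mg/ml BSA, 0.5% salmon testes DNA and 0.03% Triton X-100, using GST-tagged P. falciparum DNA-binding domains expressed in E. coli on an Agilent 4 × 180k array of primer-extended double-stranded 36-bp intergenic genomic probes plus negative controls. Alexa488 anti-GST antibody and a 488 nm scan detected bound protein.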

Sequence	gcPBM binding intensity (ln)
CACTAATATATATACAGTACATAATAAAGTATATAA [XGTACX_site6875]	6.16
AATATTTATGGGTGCACACAAACATACATATATATA [CACACA_site3395]	10
AACATGCAAACATGCACACAGAAAAAAAAAATATAT [CACACA_site1565]	9.37
TTCCAAAAAGTTATTACACACATATGTGCACATATA [CACACA_site6465]	11.2
ATTGTATCTGTATATGCACACAATATCTGTACTTCT [CACACA_site5445]	10.1
AATTTAATATAATGCACACATAAAAAAAAAAAAAAA [CACACA_site123]	10.5
ATATTGACAAATATTACACACATATATATATATATA [CACACA_site4079]	9.39
TGTAGAAATGGGTGCACACACATATATAATATATAT [CACACA_site2507]	10.7
TATAATAATAATAATAGTACGTATTATTAAAAAACT [XGTACX_site10]	6.58
TATAAAATAAATTGTGCACACATATTTATAAATATG [CACACA_site2330]	10.5
ATATAATATATATATTGTACATATATTTATAAGCAT [XGTACX_site3726]	6.5
TTTTGTTATTTTTCAGTGCAATATGATAATAATATA	9.56
ATTATATATATATATACACACACACCCTAAAAATAT [CACACA_site8463]	7.22
AAAATTAAAAATAACACACACATATTTATATTTATA [CACACA_site7329]	6.24
GTTGCACAATGTTACACACACAATATAGATCGTTAA [CACACA_site6717]	9.91
CATATAGTATAAATTTGTACATAAATATATATATAT [XGTACX_site7477]	8.91
TTACATACAATTGGTGTGCACATATATATATATATA	10.3
TATTTCATTAATGTCACTTTGAAAGAAATGAAAAAA [CACACA_negctrl_site1803]	6.44
AATCGAAATCGTGCACGGACACATGCAGTAGCCGAG [XGTACX_site6001]	10.2
CGTATGTGCGGACATGCATGCAATATACAAGAAAAA [TGCATGCA_site145]	7.01
GAGTATATTTATATTGCACACAATTTTTTTATTTTT [CACACA_site2644]	10.5

Sequence	gcPBM binding intensity (ln)
TTACATATATTGGGGTGTACATATATTTTCCTTCAC [XGTACX_site6224]	7.35
AACTTAAAAAATAAATGTACATAAATATAAACATAT [XGTACX_site2987]	6.59
ATGTAAAACATAAAATGTACATATTATACAAACTAT [XGTACX_site5797]	6.87
TAAATACATAAAAATTGTACACATTGTTTTCTCTTT [XGTACX_site6435]	6.49
TAGAAATATATTTATTGTACATTGTATATATTATAT [XGTACX_site7584]	6.26
TGTTTGCTTATGTGTTAAATATATATATATATATAT [TGCATGCA_negctrl_site218]	9.25
ATATATCTACAAATATGTACACACACACATATATAT [XGTACX_site1075]	6.9
TCAAAAAAAAAAAAAAAAAAAAAAAAAAAAAAAAAA [CACACA_negctrl_site1753]	5.92
TATTTTATCATTTGCACACGCACACCGACATAAAAA [CACACA_site4348]	10.6
GGATTTATTTTATATACACACATACCTATATTTATA [CACACA_site7084]	6.84
AATATATATATATGTGCACACATATATAATATGTAT [CACACA_site716]	9.79
AAATATAATATATGCACACATACATACATATATATA [CACACA_site104]	10.3
ATAATATATATATATGCATGTACATATTTATCTTTA [TGCATGCA_site32]	6.74
AAAAAAAAAAAATGTGTGCACATTATTTCAACTTAA	10
TTTATGAAATGTTGCACACAAAAAACAACATGTTTT [CACACA_site1440]	9.63
TTATATTTTCAGAATAGTACACATATATACATATAT [XGTACX_site2519]	6.46
ACACATATGCATATATGTACATAATATATTAAACTT [XGTACX_site5975]	6.76
TATATATATATATATACATGCATATTTTTTATTTTT [TGCATGCA_site464]	9.46
TAAATTAATACCTATGCACACATTTTTTTTTTTAAA [CACACA_site1238]	8.59
GCACCAAAAAAAAGACGTACAGTTATATTAAAATAG [XGTACX_site8926]	6.7
TATAACAAGTTATAAAGTACAAATGTTGAATTTTAT [XGTACX_site4673]	6.07

Sequence	gcPBM binding intensity (ln)
TAAACATAAATATGCACACATATACATATATTCATA [CACACA_site2667]	9.75
TCCTTTTTTTTTTATGCACACACAATTATACATTCC [CACACA_site9287]	10.5
AAACAAGTAATTGTTATTATTATTATATTATTATTA [CACACA_negctrl_site402]	6.12
TCCTTAAAATATATCACACATTTCGTTCATTTATAA [CACACA_site4346]	6.65
TATTTTTTCCTTTGTTTTTTAAACTATCTTAACTAA [XGTACX_negctrl_site519]	6.37
ATGTAGAAGTAATGCACACATATGTATTTATATATA [CACACA_site5391]	10.9
TATGTGCACCCATATACACACACAAATACAATGATA [CACACA_site8295]	10.7
AAGGGTTGCCTGTGTAGTACATATATATATATATAT [XGTACX_site8555]	9.24
TAATATACTTAATACACACACGAATATTTATAAATA [CACACA_site6675]	6.97
TTATGTTCATTATATGCACACATATATATAAATGTA [CACACA_site8947]	9.74
CTTTTAAATTATTTTTGTACATAATTATATATATAT [XGTACX_site4128]	8.27
ATAATATATTTTTGAACACACAATATAGATTTATAT [CACACA_site7857]	6.35
ACGCACGAAATAAATACATGCATATTGTAAAAATTA [TGCATGCA_site310]	8.99
CATATAAAAATATATGCACACAAATAAAAAATTATA [CACACA_site9210]	10
ACGTTAGGCTTATTTGCACACTTGTATTATAATTTT [CACACA_site1317]	10.3
ATATATGAAAATATATGTACACAACATATAAAATAG [XGTACX_site5132]	6.63
ATATATATTAAAAATAGTACATATAATAAAAATCAT [XGTACX_site4265]	6.57
TCTTTTCTTTTGTGTGTGCACATATAAGCATGAAAC [GTGCAC_site9910]	10.4
TAATAAATCAAATGCACACACACAAAAAAAAAAAAA [CACACA_site161]	10
AATTTTTGTTACAAGATGCACTTAATTTTTCTAAAT	7.92
CAACTAACATATATTCAACACACATATACCTTCAAC [CACACA_site8988]	6.43
